# Laboratory results as given in ChEMBL document CHEMBL4513216, “Probing the Open Global Health Chemical Diversity Library for Multistage-Active Starting Points for Next-Generation Antimalarials” (ACS Infect Dis, 2020).
# Screen size: about 65,000 compounds; about 2,100 (3.2%) showed an effect of 50% or more. The median lay at about -52%. The sample holds strong results, similar compounds and a random draw of the others, so the mix is not that of the screen.
# Tested on: Plasmodium falciparum
# Assay: Screen against P. falciparum Asexual Blood Stage (ABS), at 5uM
# Format: functional, Dd2
# Conditions: tested at 5 uM
row,SMILES,INHIBITION
1,COc1ccc(C(=O)C2CCCN(CCc3ccccc3)C2)c(OC)c1 (stereo not given),71.8%
2,O=S(=O)(C1CC1)N1CCOC2(CCCN(Cc3ccccn3)C2)C1 (stereo not given),-97.5%
3,O=C(c1ccno1)N1CC[C@@H]2CN(C3CCOCC3)CCO[C@@H]2C1,-25%
4,CCn1cncc1CN1CCN(CC2(c3ccc(C)cc3)CC2)CC1,70%
5,CCN(CC)C(=O)c1ccc(NC(=O)CNc2ccc(F)cc2Cl)cc1,-91.8%
6,O=C1CO[C@H]2CN(Cc3cccnc3)C[C@H]2N1,-119%
7,c1cnc(N2C[C@H]3CC[C@@H](C2)N(Cc2ccsc2)C3)nc1,-21%
8,CCOCC(O)CN1CCN(C(=O)Cc2ccccc2Cl)CC1 (stereo not given),-121%
9,CCOc1ccc(C2SCC(=O)Nc3c2c(=O)[nH]n3C(CC)CC)cc1 (stereo not given),-144%
10,CC(C)(C)c1nc(CN(Cc2cccnc2)C2CN3CCC2CC3)no1 (stereo not given),-29.7%
11,CC(C(=O)N1CCCC1)N1CCCN(C(=O)Oc2ccccc2)CC1 (stereo not given),-54.8%
12,Fc1ccc(CN2C[C@@H](OCc3ccccn3)[C@H]3COC[C@H]32)cc1,-62.3%
13,Cc1nnc(N2CC[C@@]3(O)CCNC[C@H]3C2)c2ccccc12,-14.9%
14,Cc1nc(-c2ccccc2F)sc1C(=O)N1CCC(=O)CC1,-67.5%
15,Cc1cc(CC(C)NC2CCN(CC(C)C)CC2)[nH]n1 (stereo not given),-57.2%
16,CCCC(=O)NS(=O)(=O)c1ccc(C#N)c(C(F)(F)F)c1,-56%
17,O=C(Cc1ccc(O)c(Cl)c1)N1CCN(CC2CC2)[C@@H]2CS(=O)(=O)C[C@@H]21,-53.2%
18,O=C(c1ccccc1F)N1CC2(CCNCC2)c2cc(Cl)ccc21,77%
19,O=C1Nc2ccccc2C12CCN(Cc1cccs1)CC2,-14.5%
20,COCCN1CCOCC12CCN(C(=O)c1ccncc1)CC2,-98.9%
21,COC(=O)NCC1CCC2(CCNCC2)O1 (stereo not given),-44.6%
22,CCc1cnc(N)nc1NCCCn1cc(Cl)cn1,84.5%
23,COc1cccc(CC(C)NC(=O)NCc2ccn(C)c2)c1 (stereo not given),-91.8%
24,O=C(N1CCOCC1)[C@@]12CCO[C@@H]1CCN(Cc1ccncc1)C2,-39.7%
25,Cc1nn(C)c(N(C)C)c1CNC(C)Cc1c(F)cccc1F (stereo not given),-5.23%
26,c1cc(CO[C@H]2CC[C@H]3[C@H]2OCCN3Cc2nccs2)ccn1,-84.3%
27,O=C1N(Cc2cccc(F)c2F)CCCC1(O)CNCC1CCCCC1 (stereo not given),74.4%
28,Cc1nc(CN)cc(N2CCC(O)(c3ccc(Cl)cc3)CC2)n1,72.2%
29,COc1cccc([C@@H]2CCN(Cc3[nH]nc(C)c3Cl)C[C@H]2O)c1,-12.4%
30,Cc1ccc(CC(=O)N2CCN(CC(C)O)CC2)cn1 (stereo not given),-89.8%
